# In the supplement of paper PMC8728848:
# This is one part of a sample in which the strongest signals are shown more often than they occur.
# How the values were obtained:
# Experiment in all cases: glycan array binding signal (z-score within array); higher = stronger binding
# Conditions in all cases: glycan notation: IUPAC condensed, linker removed
# [1] = target: Gal(b1-4)GlcNAc(b1-3)Gal(b1-4)GlcNAc(b1-3)Gal(b1-4)GlcNAc(b1-2)Man(a1-3)[Gal(b1-4)GlcNAc(b1-3)Gal(b1-4)GlcNAc(b1-3)Gal(b1-4)GlcNAc(b1-2)Man(a1-6)]Man(b1-4)GlcNAc(b1-4)GlcNAc
# Procedure, shortened: (§1)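 Glycan array data were curated from 3228 arrays in the Consortium for Functional Glycomics database and kept only where the protein sequence was available. Glycan names were converted to IUPAC-condensed notation, and columns mapping to the same glycan were averaged. The binding signal is a within-array Z-score, averaged across arrays of the same protein sequence at different concentrations or buffers and across linkers. Negative Z-scores can be read as non-binding.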
# [2] = target: Gal(b1-4)GlcNAc(b1-3)Gal(b1-4)GlcNAc(b1-3)Gal(b1-4)GlcNAc(b1-3)Gal(b1-4)GlcNAc(b1-2)Man(a1-3)[Gal(b1-4)GlcNAc(b1-3)Gal(b1-4)GlcNAc(b1-3)Gal(b1-4)GlcNAc(b1-3)Gal(b1-4)GlcNAc(b1-2)Man(a1-6)]Man(b1-4)GlcNAc(b1-4)GlcNAc
# Procedure, shortened: as §1
# [3] = target: Gal(b1-4)GlcNAc(b1-3)Gal(b1-4)GlcNAc(b1-3)Gal(b1-4)GlcNAc(b1-3)Gal(b1-4)GlcNAc(b1-3)Gal(b1-4)GlcNAc(b1-2)Man(a1-3)[Gal(b1-4)GlcNAc(b1-3)Gal(b1-4)GlcNAc(b1-3)Gal(b1-4)GlcNAc(b1-3)Gal(b1-4)GlcNAc(b1-3)Gal(b1-4)GlcNAc(b1-2)Man(a1-6)]Man(b1-4)GlcNAc(b1-4)GlcNAc
# Procedure, shortened: as §1
# [4] = target: Gal6P(b1-4)GlcNAc
# Procedure, shortened: as §1
# [5] = target: GalNAc(b1-3)Gal(a1-4)Gal(b1-4)GlcNAc(b1-3)Gal(b1-4)Glc
# Procedure, shortened: as §1
# [6] = target: GalNAc(b1-3)Gal(a1-6)Gal(b1-4)Glc
# Procedure, shortened: as §1
# [7] = target: GalNAc(b1-3)GalNAc
# Procedure, shortened: as §1
# [8] = target: GalNAc3S(b1-4)[Fuc(a1-3)]GlcNAc
# Procedure, shortened: as §1
# [9] = target: Glc(b1-6)Glc
# Procedure, shortened: as §1
# [10] = target: GlcNAc(a1-4)Gal(b1-3)GlcNAc
# Procedure, shortened: as §1
# [11] = target: GlcNAc(a1-4)Gal(b1-4)GlcNAc(b1-3)Gal(b1-4)[Fuc(a1-3)]GlcNAc(b1-3)Gal(b1-4)[Fuc(a1-3)]GlcNAc
# Procedure, shortened: as §1
# [12] = target: GlcNAc(b1-3)Gal(b1-4)GlcNAc(b1-3)Gal(b1-4)GlcNAc(b1-2)Man(a1-3)[GlcNAc(b1-3)Gal(b1-4)GlcNAc(b1-3)Gal(b1-4)GlcNAc(b1-2)Man(a1-6)]Man(b1-4)GlcNAc(b1-4)GlcNAc
# Procedure, shortened: as §1
# [13] = target: GlcNAc(b1-3)Gal(b1-4)GlcNAc(b1-3)Gal(b1-4)GlcNAc(b1-3)Gal(b1-4)GlcNAc(b1-2)[GlcNAc(b1-3)Gal(b1-4)GlcNAc(b1-3)Gal(b1-4)GlcNAc(b1-3)Gal(b1-4)GlcNAc(b1-6)]Man(a1-6)[GlcNAc(b1-3)Gal(b1-4)GlcNAc(b1-3)Gal(b1-4)GlcNAc(b1-3)Gal(b1-4)GlcNAc(b1-2)Man(a1-3)]Man(b1-4)GlcNAc(b1-4)[Fuc(a1-6)]GlcNAc
# Procedure, shortened: as §1
# [14] = target: GlcNAc(b1-3)Gal(b1-4)GlcNAc(b1-6)[Gal(b1-3)]GalNAc
# Procedure, shortened: as §1
# [15] = target: GlcNAc(b1-4)GlcNAc(b1-4)GlcNAc(b1-4)GlcNAc(b1-4)GlcNAc
# Procedure, shortened: as §1
# [16] = target: Kdn(a2-3)Gal(b1-3)GlcNAc
# Procedure, shortened: as §1
# [17] = target: Man(a1-2)Man(a1-2)Man(a1-3)Man
# Procedure, shortened: as §1
# [18] = target: Man(a1-2)Man(a1-3)[Man(a1-6)]Man(a1-6)[Man(a1-2)Man(a1-3)]Man(b1-4)GlcNAc(b1-4)GlcNAc
# Procedure, shortened: as §1
# [19] = target: Man(a1-2)Man(a1-6)[Man(a1-3)]Man(a1-6)[Man(a1-2)Man(a1-2)Man(a1-3)]Man(b1-4)GlcNAc(b1-4)GlcNAc
# Procedure, shortened: as §1
# [20] = target: Neu5Ac(a2-3)Gal(b1-3)GlcNAc(b1-2)Man
# Procedure, shortened: as §1
# [21] = target: Neu5Ac(a2-3)Gal(b1-3)GlcNAc(b1-6)GalNAc
# Procedure, shortened: as §1
# [22] = target: Neu5Ac(a2-3)Gal(b1-4)GlcNAc(b1-3)Gal(b1-4)GlcNAc(b1-3)Gal(b1-4)GlcNAc(b1-2)Man(a1-3)[Neu5Ac(a2-3)Gal(b1-4)GlcNAc(b1-3)Gal(b1-4)GlcNAc(b1-3)Gal(b1-4)GlcNAc(b1-2)Man(a1-6)]GalNAc
# Procedure, shortened: as §1
# [23] = target: Neu5Ac(a2-3)Gal(b1-4)GlcNAc6S
# Procedure, shortened: as §1
# [24] = target: Neu5Ac(a2-3)Gal(b1-4)[Fuc(a1-3)]GlcNAc(b1-3)GalNAc
# Procedure, shortened: as §1
# [25] = target: Neu5Ac(a2-8)Neu5Ac
# Procedure, shortened: as §1
# [26] = target: Neu5Ac(a2-8)Neu5Gc(a2-3)Gal(b1-4)GlcNAc
# Procedure, shortened: as §1
# [27] = target: Neu5Gc(a2-6)GalNAc
# Procedure, shortened: as §1
binder,measurement,setting,value
PX14375C-bth-509-28-509 (Bacteroides thetaiotaomicron) (protein) RSPQGQFTEDDNPNALVNGKIYNVYTMMRSFDITAGTPAIAIHYLRSEDSEKGSIPSDGSDVAEMYDDFLYTPTNGLLGSYWGKNYAIIYQCNDILDAIAEKETAGQTETEDIINKGEASFFRAYCYFNLVRAFGEVPLVTYKINDASEANIPKTTADKIYEQIDTDLKTAEESLPETWSTEYTGRLTWGAARSLHARTYMMRSDWDNMYKASTDVINKGLYNLKTPYNEIFTDDGENSGGSIFELQCTATAALPQSDVIGSQFCEVQGVRGAGQWDLGWGWHMATQLMADAYETGDPRKNATLLYFRKTDDEPITPENTNEPYGESPISPAMGAYFNKKAYTDPALRKEYTNKGFWVNIRLIRYSDVVLMAAEAANEKNIPGEAVDYLEMVRARARGTNTNILPKITTNDQGELREAIRHERRVELGLEPDRFYDLVRWGIASEVLHAAGKVNYQDKNALLPLPQSEIDKSKGVLVQNPDY,glycan array binding signal (z-score),[1],0.774
same,glycan array binding signal (z-score),[2],0.053
same,glycan array binding signal (z-score),[3],3.46
same,glycan array binding signal (z-score),[4],-0.343
same,glycan array binding signal (z-score),[5],0.244
same,glycan array binding signal (z-score),[6],-0.426
same,glycan array binding signal (z-score),[7],1.2
same,glycan array binding signal (z-score),[8],-0.31
same,glycan array binding signal (z-score),[9],-0.146
same,glycan array binding signal (z-score),[10],-0.442
same,glycan array binding signal (z-score),[11],-0.057
same,glycan array binding signal (z-score),[12],3.19
same,glycan array binding signal (z-score),[13],-0.11
same,glycan array binding signal (z-score),[14],-0.076
same,glycan array binding signal (z-score),[15],0.127
same,glycan array binding signal (z-score),[16],0.209
same,glycan array binding signal (z-score),[17],-0.321
same,glycan array binding signal (z-score),[18],-0.274
same,glycan array binding signal (z-score),[19],-0.383
same,glycan array binding signal (z-score),[20],-0.329
same,glycan array binding signal (z-score),[21],3.9
same,glycan array binding signal (z-score),[22],5.44
same,glycan array binding signal (z-score),[23],-0.321
same,glycan array binding signal (z-score),[24],-0.014
same,glycan array binding signal (z-score),[25],4.99
same,glycan array binding signal (z-score),[26],5.56
same,glycan array binding signal (z-score),[27],-0.21
